The record followed here is the supplement of paper PMC3414501.

Each structure is given as a SMILES string. Where a name gives a salt, the structure may show the parent alone.

For this assay, the system named is S. cerevisiae AD1-9 (efflux-pump deficient), vegetative growth in YPD. The assay can be described thus: growth sensitivity score (doubling time z-score vs DMSO controls); higher = slower growth, strongly negative scores also mark growth inhibition (complete suppression), active = hit call of the paper. In short, it runs like this:
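Rich medium in microtiter plates was seeded with Saccharomyces cerevisiae strains BY4741 and AD1-9 at an OD600 of 0.065, and compounds were added as a 1:100 dilution of DMSO stock. A Tecan GENios reader recorded optical density every 15 min for 24 hours, with eight solvent-only wells in each experiment. Average doubling time was the time to reach a set generation point divided by generation number. The growth sensitivity score was the compound mean minus the solvent-only mean, divided by the solvent-only standard deviation.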
Compound `CN1[C@@H]2CC[C@H]1C[C@@H](OC(=O)c1c[nH]c3ccccc13)C2` [Tropisetron hydrochloride] (stock concentration (mM, diluted 1:100): 7.7) had a growth sensitivity score of -2.07.
As for `O=C1c2cccc3c2[C@H](CCC3)CN1[C@@H]1CN2CCC1CC2` [Palonosetron hydrochloride] (stock concentration (mM, diluted 1:100): 10), the figure is 2.17 (active); as for `CCN1CCC[C@H]1CNC(=O)c1c(O)c(Cl)cc(Cl)c1OC` [Raclopride] (stock concentration (mM, diluted 1:100): 10), -1.88 (inactive).
In the case of `Clc1ccccc1CN1CCc2sccc2C1` [Ticlopidine hydrochloride] (stock concentration (mM, diluted 1:100): 8.7), the growth sensitivity score is 1.32 (inactive).
As for `CCN1CCC[C@H]1CNC(=O)c1cc(S(N)(=O)=O)ccc1OC` [Levosulpiride] (stock concentration (mM, diluted 1:100): 10), the figure is -0.24 (inactive).
Regarding `CCc1c2c(nc3ccc(OC(=O)N4CCC(N5CCCCC5)CC4)cc13)-c1cc3c(c(=O)n1C2)COC(=O)[C@]3(O)CC` [Irinotecan hydrochloride] (stock concentration (mM, diluted 1:100): 8.7), the growth sensitivity score was 2.14 (active).
As for `COc1cc(C[C@@H](CO)[C@H](CO)Cc2ccc(O)c(OC)c2)ccc1O` [Secoisolariciresinol] (stock concentration (mM, diluted 1:100): 10), the figure is 0.75 (inactive).
